# Reference: PubChem BioAssay (NCATS)
# “And” between values parts separate entries of the source, which are not always exact repeats. Identical values can stand only once. Results filed as inconclusive are left out. Unmarked numbers belong to inactive results. The source made the active and inactive calls. The call rests on the fitted dose curve; in most records, active means well fitted cell-killing curve with a large enough effect; inconclusive means small, poorly fitted or top-dose-only effect, or effect the other way; inactive means flat fitted curve, though single readings scatter.
# Tested on: JEG-3
# Assay: Primary qHTS to identify gynecologic anti-cancer compounds using libraries of approved drugs and bioactive compounds (AID 1345084); further: nearly all actives have a fitted effect of over 55% in size
# Conditions: Gynecologic cancer cell panel viability, ATPlite luminescence, 48 h; series mostly up to 57.5 µM; activity change, negative = cytotoxicity: at the top concentration
# How it was run: (§1)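 ATP-based viability (ATPlite), 1,000 cells/well, 16 h pre-incubation, 48 h compound at 37 C, 5% CO2, 15 min RT before read.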
# On the % scale 0 is the no-effect control and ±100 the full control effect; potency means the concentration at half of the fitted maximal effect.
Compound,"activity change, negative = cytotoxicity",Potency
COC(=O)C1=C(C)NC(C)=C(C(=O)OCCN2CCN(C(c3ccccc3)c3ccccc3)CC2)C1c1cccc([N+](=O)[O-])c1 (stereo not given),17.4%,–
Cc1cnc(Nc2ccc(F)cc2Cl)nc1-c1c[nH]c(C(=O)N[C@H](CO)c2cccc(Cl)c2)c1,-16.8%,–
CNc1nccc(-c2cccnc2Oc2cc(C(=O)Nc3cccc(C(F)(F)F)c3)ccc2C)n1,-15.9%,–
COc1cc2c(cc1-c1c(C)noc1C)ncc1[nH]c(=O)n([C@H](C)c3ccccn3)c12,–,12.6 µM (active)
CCS(=O)(=O)c1cccc(-c2cc(C(=O)NC3CCN(C)CC3)c(C)c3[nH]c4ncc(C)cc4c23)c1,–,8.91 µM (active)
c1ccc2c(CCNc3ccc(Nc4ccncc4)cc3)c[nH]c2c1,-16.3%,–
COc1cc(C(=O)N2CCC(N3CCN(C)CC3)CC2)ccc1Nc1ncc2c(n1)N(C)c1ccccc1C(=O)N2C,-22.3%,–
CC1COC2(CCN(c3nc(=O)c4cc(C(F)(F)F)cc([N+](=O)[O-])c4s3)CC2)O1 (stereo not given),1.73%,–
CCOC(=O)C1=C(C)NC2=C(C(=O)CC(C)(C)C2)C1c1ccc(-c2ccccc2)cc1 (stereo not given),2.25%,–
Cc1c(NC(=O)OC[C@@H]2COCCN2)cn2ncnc(Nc3ccc4c(cnn4Cc4cccc(F)c4)c3)c12,-4.76%,–
COC(=O)c1ccc2c(C(=Nc3ccc(N(C)C(=O)CN4CCN(C)CC4)cc3)c3ccccc3)c(O)[nH]c2c1,8.97%,–
Cc1nc2ccc(CN(C)c3ccc(C(=O)N[C@@H](CCC(=O)O)C(=O)O)s3)cc2c(=O)[nH]1,–,0.631 µM (active)
Cc1c(C)n(Cc2ccc(-c3ccccc3C(=O)O)cc2)c2ccc(C(=O)N[C@@H](C)c3ccc([N+](=O)[O-])cc3)cc12,7.14%,–
CCCCOc1c(C(=O)c2c(F)cc(C)cc2F)cnc2n[nH]cc12,-23.3%,–
C[C@@H]1COC(Nc2ccc3ncnc(Nc4ccc(OCc5nccs5)c(Cl)c4)c3c2)=N1,4.06%,–
Nc1nc(Nc2ccc(S(N)(=O)=O)cc2)nn1C(=O)c1c(F)cccc1F,3.67%,–
CS(=O)(=O)c1ccc(-c2cnc(N)c(C(=O)Nc3ccccc3)n2)cc1,-17.8%,–
CCc1c2c(nc3ccc(O)cc13)-c1cc3c(c(=O)n1C2)COC(=O)[C@]3(O)CC,–,8.91 µM (active)

Compound,"activity change, negative = cytotoxicity",Potency
C=CCn1c(=O)c2cnc(Nc3ccc(N4CCN(C)CC4)cc3)nc2n1-c1cccc(C(C)(C)O)n1,–,3.55 µM (active)
Cn1cc(-c2[nH]c3cc(NC(=O)[C@H](N)C4CCCCC4)cc4c3c2C=NNC4=O)cn1,2.35%,–
Cc1ccc(C(N)=O)cc1Nc1nccc(-c2cn(C(C)C)c3cnccc23)n1,-14.2%,–
Cc1cc(N2CCOCC2)cc2[nH]c(-c3c(NC[C@@H](O)c4cccc(Cl)c4)cc[nH]c3=O)nc12,-15.7%,–
Nc1ccccc1NC(=O)c1ccc(CNc2nccc(-c3cccnc3)n2)cc1,–,3.55 µM (active)
Nc1cccc(-c2cc3c(Oc4cccc(O)c4)ncnc3[nH]2)c1,-17.4%,–
COc1cc2nccc(Oc3ccc(NC(=O)C4(C(=O)Nc5ccc(F)cc5)CC4)cc3)c2cc1OC,–,11.2 µM (active)
Cc1cc(Nc2cc(N3CCN(C)CC3)nc(Sc3ccc(NC(=O)C4CC4)cc3)n2)n[nH]1,-5.84%,–
COCCOc1ccc2c(c1)ncn2-c1ccc2cccc(N3CCC(N)CC3)c2n1,–,17.8 µM (active)
NC(=O)c1c(OCc2c(F)cc(Br)cc2F)nsc1NC(=O)NCCCCN1CCCC1,-13.7%,–
Cn1c2ccccc2c2c3c(c4c5ccccc5n(CCC#N)c4c21)CNC3=O,-2.29%,–
COc1cc(-c2nn(C3CCC(N4CCN(C(C)=O)CC4)CC3)c3ncnc(N)c23)ccc1NC(=O)c1cc2ccccc2n1C (stereo not given),-7.32%,–
O=C(O)C1(Cc2cccc(Nc3nccs3)n2)CCC(Oc2cccc(Cl)c2F)CC1 (stereo not given),2.96%,–
CNC(=O)c1nn(C)c2c1C(C)(C)Cc1cnc(Nc3ccc(N4CCN(C)CC4)cc3)nc1-2,–,11.2 µM (active)
O=C(O)c1ccc2c(c1)nc(Nc1cccc(Cl)c1)c1ccncc12,25.6%,–
CC(=O)Nc1nc(C)c(-c2ccc(Cl)c(S(=O)(=O)NCCO)c2)s1,-21.6%,–
CNC(=O)c1c(F)cccc1Nc1nc(Nc2cc3c(cc2OC)CCN3C(=O)CN(C)C)nc2[nH]ccc12,-0.0502%,–

# Tested on: OV90
# Assay: as above
# Conditions: Gynecologic cancer cell panel viability, ATPlite luminescence, 48 h; series mostly up to 57.5 µM; activity change, negative = cytotoxicity: at the top concentration
# How it was run: as §1
Compound,"activity change, negative = cytotoxicity",Potency
COC(=O)C1=C(C)NC(C)=C(C(=O)OCCN2CCN(C(c3ccccc3)c3ccccc3)CC2)C1c1cccc([N+](=O)[O-])c1 (stereo not given),-26.3%,–
COc1ccc(OC)c(-c2nnc3ccc(-c4ccc(OC)c(O[C@@H]5CCOC5)c4)nn23)c1,-25.5%,–
COc1cc(C(=O)N2CCC(N3CCN(C)CC3)CC2)ccc1Nc1ncc2c(n1)N(C)c1ccccc1C(=O)N2C,-33.8%,–
CCOC(=O)C1=C(C)NC2=C(C(=O)CC(C)(C)C2)C1c1ccc(-c2ccccc2)cc1 (stereo not given),-13%,–
CC[C@@H]1C(=O)N(C)c2cnc(Nc3ccc(C(=O)NC4CCC(N5CCN(CC6CC6)CC5)CC4)cc3OC)nc2N1C(C)C (stereo not given in full),–,15.8 µM (active) and 12.6 µM (active)
COc1cccc(-c2ccc(NC(=O)C3=C(C(=O)O)CCC3)c(F)c2)c1,-23.5%,–
Cc1c(C)n(Cc2ccc(-c3ccccc3C(=O)O)cc2)c2ccc(C(=O)N[C@@H](C)c3ccc([N+](=O)[O-])cc3)cc12,-4.29%,–
CS(=O)(=O)c1ccc(-c2cnc(N)c(C(=O)Nc3ccccc3)n2)cc1,-6.95%,–
CCc1c2c(nc3ccc(O)cc13)-c1cc3c(c(=O)n1C2)COC(=O)[C@]3(O)CC,–,1.78 µM (active)
Cc1ccc(C(N)=O)cc1Nc1nccc(-c2cn(C(C)C)c3cnccc23)n1,–,17.8 µM (active)
NC(=O)c1c(OCc2c(F)cc(Br)cc2F)nsc1NC(=O)NCCCCN1CCCC1,-30.9%,–
Cn1c2ccccc2c2c3c(c4c5ccccc5n(CCC#N)c4c21)CNC3=O,-16.1%,–
COc1cc(-c2nn(C3CCC(N4CCN(C(C)=O)CC4)CC3)c3ncnc(N)c23)ccc1NC(=O)c1cc2ccccc2n1C (stereo not given),-23.6%,–
O=C(O)C1(Cc2cccc(Nc3nccs3)n2)CCC(Oc2cccc(Cl)c2F)CC1 (stereo not given),1.29%,–
CNC(=O)c1c(F)cccc1Nc1nc(Nc2cc3c(cc2OC)CCN3C(=O)CN(C)C)nc2[nH]ccc12,-23.6%,–
